High-throughput results deposited in PubChem by National Center for Advancing Translational Sciences (NCATS).
Pf growth 48h = P. falciparum growth inhibition at 48 hours (one generation). AID 504832. P. falciparum luciferase growth in erythrocytes, 48 h. Potency, µM (doses to about 28.7 µM), for inactives: at the top dose activity change, negative = inhibition, most hits filed as inhibitors. 310,000 tested, 5.9% active; also: potency is read from the fitted curve at half-maximal effect; % is scaled to controls: 0 for no effect and ±100 for the full control effect
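First compound was added to culture medium, then infected red cells at 0.1% parasitemia and 2% hematocrit (final). After incubation at 37 C under 5% CO2, luciferase detection reagent was dispensed and light output recorded.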
Pf growth 96h = P. falciparum growth inhibition at 96 hour, primary screen for plastid delayed-death inhibitors; 320,000 tested, 6.9% active; P. falciparum luciferase reporter growth, 96 h; Potency, µM (titrated, usually from 28.7 µM), inactives show top-dose activity change, negative = inhibition, usual class: inhibitors; AID 504834; also: potency is read from the fitted curve at half-maximal effect; % is scaled to controls: 0 for no effect and ±100 for the full control effect
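Compounds incubated with erythrocytes infected by luciferase-expressing P. falciparum (2% hematocrit, 0.05% parasitemia final) for 96 hours, 37 C in 5% CO2. Growth inhibition scored as decreased luciferase luminescence.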
Shiga toxin inh = inhibitors of Shiga toxin in Vero cells; Vero cells, Shiga toxin protein synthesis inhibition reporter; inhibition, % at 38.7 µM; 290,000 tested, 9.2% active; AID 2315; in the data active = inhibition mostly above about 28%, no sharp cut-off; inactive = mostly below about 43%; also: 0% is about no effect
Cycloheximide cs = counter-screen for Shiga toxin inhibitors: cycloheximide protein synthesis inhibition. cell reporter, cycloheximide protein synthesis inhibition counterscreen. max response, %. 300,000 tested, 12% active. AID 2314; in the data active = max response mostly above about 13%, no sharp cut-off; inactive = mostly below about 14%; also: read at 38.3 µM for the half of the compounds with a filed dose; 0% is about no effect
LmPK inh = inhibitors of Leishmania mexicana pyruvate kinase; 290,000 tested, 0.37% active; Potency, µM (titrated, usually from 57.5 µM), inactives show at the top dose activity change, negative = inhibition, actives largely listed as inhibitors; AID 1721; purified LmPK, Kinase-Glo ATP luminescence, 1 h; Q27686; also: potency is read from the fitted curve at half-maximal effect; % is scaled to controls: 0 for no effect and ±100 for the full control effect
Target sequence (Q27686 whole entry, looked up): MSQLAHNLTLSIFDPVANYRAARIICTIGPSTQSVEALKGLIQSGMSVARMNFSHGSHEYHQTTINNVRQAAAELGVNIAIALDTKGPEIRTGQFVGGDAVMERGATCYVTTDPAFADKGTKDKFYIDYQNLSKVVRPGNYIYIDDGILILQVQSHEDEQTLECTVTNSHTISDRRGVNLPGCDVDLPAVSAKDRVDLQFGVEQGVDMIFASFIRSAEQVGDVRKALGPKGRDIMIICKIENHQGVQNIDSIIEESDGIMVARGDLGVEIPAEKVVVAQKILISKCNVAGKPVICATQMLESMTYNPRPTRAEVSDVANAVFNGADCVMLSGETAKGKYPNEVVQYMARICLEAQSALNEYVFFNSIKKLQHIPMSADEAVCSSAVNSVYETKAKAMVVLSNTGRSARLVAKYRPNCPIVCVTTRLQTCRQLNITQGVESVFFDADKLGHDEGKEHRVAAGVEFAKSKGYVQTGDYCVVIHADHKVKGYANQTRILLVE
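ATP generated from ADP (0.1 mM) and PEP (0.5 mM) by 0.1 nM LmPK over 1 h at room temperature (pH 7.2 imidazole buffer) was detected by coupled luciferase luminescence. Values were normalized to uninhibited and no-enzyme wells.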
Active calls of the source: *; ? = inconclusive; · = not tested or not shown; [ ] = remark or other dose. Only some compounds are listed: those with a hit (about 22% of all), similar ones and a draw of the others. Unless noted, calls follow the shape of the dose curve; as a rule, active = well fitted inhibition curve with a large enough effect; inconclusive = small, poorly fitted or top-dose-only effect, or another doubt; inactive = no such curve, though single readings can be large or run the other way.

SMILES	Pf growth 48h	Pf growth 96h	Shiga toxin inh	Cycloheximide cs	LmPK inh
COc1cc(/C=N/NC(=O)c2cccnc2)ccc1OC(=O)c1ccco1	-1.4%	53.5%	13.1	-1.0	-5.3%
Cc1nnc(Sc2cc(C(=O)NCCCN(C)Cc3ccccc3)c3ccccc3n2)s1	?	2.08µM*	-1.7	-2.0	0.0%
CC(C)(C)[C@@H]1CCC(=O)N(CC[C@H](N=[N+]=[N-])c2ccccc2)CC1	?	?	32.9*	12.6*	-5.3%
Cc1ncc(CC(=O)n2cc(C(=O)c3cc(F)ccc3O)cn2)s1	18.7%	51.8%	45.2*	33.8*	-2.9%
CC(C)Cc1nc(NCCN2CCOCC2)c(C#N)c2c1COC(C)(C)C2	11.7µM*	·	3.3	-3.1	7.5%
COC(C(=O)NC(C(C)C)C(C)C)c1ccccc1 (configuration not stated)	2.5%	-3.9%	8.1	-3.3	-1.9%
O=C(Nc1ccc2c(c1)Cc1ccccc1-2)c1ccncc1	69.2%	?	66.1*	33.3*	1.9%
CN(Cc1ccccc1)S(=O)(=O)c1ccc2c(c1)CCC(=O)N2	3.7%	6.0%	-7.1	-1.0	-1.1%
CN(C(=O)CN1C(=O)S/C(=C\c2ccc(Cl)cc2)C1=O)C1CCS(=O)(=O)C1 (configuration not stated)	-12.0%	-10.8%	-6.4	1.8	-1.5%
CN1CCC(=O)N(C(CSc2ccc(Br)cc2)Cc2ccccc2)CC1 (configuration not stated)	·	·	-13.3	6.6	·
CCNC(=S)N/N=C/c1cc(C)n(-c2ccc(Cl)cc2)c1C	15.8%	?	65.5	21.2*	7.3%
O=C(Nc1nc(-c2cccc([N+](=O)[O-])c2)cs1)C(c1ccccc1)c1ccccc1	?	28.7%	11.7	-1.2	0.4%
CC(=O)c1ccc(S(=O)(=O)NCC(=O)Nc2nc3ccccc3[nH]2)cc1	-11.5%	?	·	·	·
Cc1cc(N(C)Cc2ccccc2)nc2cc(O)ccc12	1.65µM*	3.1%	44.0*	19.9*	6.2%
CCC(C)(C)n1nnnc1C(c1cc2cccc(C)c2[nH]c1=O)N1CCCC1 (configuration not stated)	?	-8.5%	-4.1	1.4	-5.6%
Cn1c(C(=O)NCc2ccccn2)cc2c(=O)n3ccccc3nc21	199.2%	?	58.4*	28.7*	-2.8%
CCc1nnc(NC(=O)C2CC(=O)N(CCc3ccccc3)C2)s1 (configuration not stated)	-11.0%	?	13.2	15.6	1.3%
COc1cscc1C(N)=O	-23.1%	?	-11.6	-3.2	8.4%
O=C(NC1CCCC1)C1C2C=CC(C2)C1C(=O)N1CCOCC1 (configuration not stated)	10.0%	9.28µM*	-4.3	-0.6	0.1%
CCc1cccc(NS(=O)(=O)c2ccc(-n3cccn3)cc2)c1	25.7%	13.1µM*	-3.8	-1.4	7.7%
COc1cccc2c(=O)cn[nH]c12	8.5%	15.9%	-5.9	-1.2	1.9%
CCC1OC(=O)CC(O)C(C)[C@@H](O[C@@H]2OC(C)[C@H](O[C@@H]3C[C@@](C)(O)C(O)C(C)O3)C(N(C)C)C2O)[C@H](CC=O)CC(C)C(=O)/C=C/C(C)=C/[C@@H]1COC1OC(C)C(O)C(OC)[C@@H]1OC (some centres not stated)	?	0.757µM*	·	·	·
CC(C)NC1=C(Cl)C(=O)c2ccccc2C1=O	·	0.928µM*	43.4	20.5*	-7.8%
CCOC(=O)C1=C(N)n2c(s/c(=C\c3ccco3)c2=O)=C(C(=O)OCC)C1c1ccco1 (configuration not stated)	?	·	-16.7	8.3	7.1%
Cc1ccc(-c2nn(-c3ccccc3)cc2CC(=S)N2CCOCC2)cc1	-28.7%	?	12.2	8.5	1.0%
COc1cccc(-c2nn[nH]n2)c1O	7.0%	-19.6%	-5.5	-2.8	-11.2%
COCCn1cnc2c(c1=O)c1nc3ccccc3nc1n2/N=C/c1ccc(OC)c(OC)c1	1.65µM*	2.62µM*	-2.3	0.4	1.3%
Cc1c(C(=O)Nc2nccs2)oc2ccc(F)cc12	326.3%	348.3%	·	·	·
COc1ccc(CC(=O)N2CCc3ccccc32)cc1	127.4%	-23.4%	79.5*	31.5*	1.1%
O=C(Cc1ccc(F)cc1)OCN1C(=O)c2ccccc2C1=O	?	14.7µM*	-24.1	-3.6	-7.7%
